Assay [1] is described as follows: NCI Yeast Anticancer Drug Screen. Data for the rad50 strain (AID 155).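 Further: 0% = growth of vehicle-only cultures of the same strain.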 The settings on record: S. cerevisiae rad50 strain growth inhibition, active compounds read high. In a few lines: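 Inhibition values express reduced yeast growth in compound-treated cultures relative to vehicle-treated controls.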
The nature of assay [2]: NCI Yeast Anticancer Drug Screen. Data for the mec2-1 strain (AID 157). The settings on record: S. cerevisiae mec2-1 strain, active compounds read high. In a few lines: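 Yeast mec2-1 mutant treated with compound. Readout: growth inhibition vs vehicle controls.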
Assay [3] can be described thus: NCI Yeast Anticancer Drug Screen. Data for the sgs1 mgt1 strain (AID 161).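 Further: 0% = growth of cultures given vehicle only.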 The settings on record: S. cerevisiae sgs1 mgt1 strain, active compounds read high. In a few lines:
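Inhibition of yeast growth, normalised to vehicle-treated controls, is reported for a strain bearing genetic alterations in DNA damage repair.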

Assay [4] in a line: NCI Yeast Anticancer Drug Screen. Data for the cln2 rad14 strain (AID 165).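 Further: 0% = growth equal to vehicle treated cultures.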 The settings on record: S. cerevisiae cln2 rad14 strain, active compounds read high. In a few lines: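 cln2 rad14 yeast strain; compound exposure; growth inhibition read vs vehicle controls.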
Assay [5] is described as follows: NCI Yeast Anticancer Drug Screen. Data for the bub3 strain (AID 167). The settings on record: S. cerevisiae bub3 mutant strain, active compounds read high. In a few lines:
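Steps: expose the mutant yeast strain to compound; grow alongside vehicle-treated cultures; measure growth; express inhibition against the vehicle cultures.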

Assay [6] can be described thus: NCI Yeast Anticancer Drug Screen. Data for the mlh1 rad18 strain (AID 175). The settings on record: S. cerevisiae mlh1 rad18 strain growth inhibition, active compounds read high. In a few lines:
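Yeast w/ defined DNA-repair lesions; compound exposure; growth vs vehicle controls → % inhibition.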

Setting [7] is: at 5.0 µM (retest, dose inferred, filed as 0.5).
Setting [8] is: at 50.0 µM (retest, dose inferred, filed as 5.0).

The structures appear in SMILES notation. This is part of a sample that, as a whole, favours compounds with a hit. Of some 79,000 tested, about 15% had one in any assay. Values without a mark were called inactive. Activity calls are given as the source filed them. No stated cut-off is given here; in the data, active means growth inhibition above about 70%; inactive means the rest.

Take `O=S(=O)(Nc1ccccc1-c1ccc(Cl)cc1)c1ccccc1`: the growth inhibition in assay [1] (setting [7]) is -6%; in assay [1] (setting [8]), 14%; in assay [1] (at 50.0 µM) it was 98.9% (active); in assay [2] (setting [7]), -8%; in assay [2] (setting [8]), 8%; in assay [2] (at 50.0 µM), 52.9%. Besides, the growth inhibition was -7% in assay [3] (setting [7]); -56% in assay [3] (setting [8]); 97.5% (active) in assay [3] (at 50.0 µM); -12% in assay [4] (setting [7]); 95% (active) in assay [4] (setting [8]); 98% (active) in assay [4] (at 50.0 µM). For the same compound, the growth inhibition in assay [5] (setting [7]) was 2%; in assay [5] (setting [8]), 91% (active); in assay [5] (at 50.0 µM) it was 54.9%; in assay [6] (setting [7]), -8%; in assay [6] (setting [8]), 57%; in assay [6] (at 50.0 µM), 73.7% (active).
Turning to `Cc1ccc(-c2ccccc2)n1-c1cc(Cl)ccc1O`, the growth inhibition was 12% in assay [1] (setting [7]); 99% (active) in assay [1] (setting [8]); 99% (active) in assay [1] (at 50.0 µM); 4% in assay [2] (setting [7]); 99% (active) in assay [2] (setting [8]); 99.2% (active) in assay [2] (at 50.0 µM). For the same compound, the growth inhibition is -1% in assay [3] (setting [7]); 99% (active) in assay [3] (setting [8]); 99.2% (active) in assay [3] (at 50.0 µM); 8% in assay [4] (setting [7]); 99% (active) in assay [4] (setting [8]); 97.9% (active) in assay [4] (at 50.0 µM). The growth inhibition was 0% in assay [5] (setting [7]); 99% (active) in assay [5] (setting [8]); 99% (active) in assay [5] (at 50.0 µM); 10% in assay [6] (setting [7]); 99% (active) in assay [6] (setting [8]); 99.1% (active) in assay [6] (at 50.0 µM).
For the compound `Cc1c(C)c(O)c2c(c1O)C(=O)C=C(Cl)C2=O`, the growth inhibition in assay [1] (setting [7]) was 99% (active); in assay [1] (setting [8]), 94% (active); in assay [1] (at 50.0 µM), 88.3% (active); in assay [2] (setting [7]), 100% (active); in assay [2] (setting [8]), 96% (active); in assay [2] (at 50.0 µM), 90.2% (active). The growth inhibition in assay [3] (setting [7]) is 100% (active); in assay [3] (setting [8]), 97% (active); in assay [3] (at 50.0 µM), 88.3% (active); in assay [4] (setting [7]) it was 45%; in assay [4] (setting [8]), 96% (active); in assay [4] (at 50.0 µM), 90.7% (active). The growth inhibition in assay [5] (setting [7]) is 99% (active); in assay [5] (setting [8]) it was 97% (active); in assay [5] (at 50.0 µM), 87.7% (active); in assay [6] (setting [7]) it was 99% (active); in assay [6] (setting [8]), 96% (active); in assay [6] (at 50.0 µM) it was 88.6% (active).
For `O=C(Cl)c1ccc(N=Nc2ccccc2)cc1`, the growth inhibition in assay [1] (setting [7]) was 2%; in assay [1] (setting [8]), 31%; in assay [1] (at 50.0 µM), 69.5%; in assay [2] (setting [7]), -1%; in assay [2] (setting [8]) it was 23%; in assay [2] (at 50.0 µM) it was 37%. Also, the growth inhibition was -1% in assay [3] (setting [7]); 14% in assay [3] (setting [8]); 47.5% in assay [3] (at 50.0 µM); 0% in assay [4] (setting [7]); 23% in assay [4] (setting [8]); 49.2% in assay [4] (at 50.0 µM). For the same compound, the growth inhibition in assay [5] (setting [7]) was 1%; in assay [5] (setting [8]) it was 21%; in assay [5] (at 50.0 µM) it was 65.5%; in assay [6] (setting [7]), 3%; in assay [6] (setting [8]), 27%; in assay [6] (at 50.0 µM) it was 80% (active).
For `CC(=O)OC(c1ccc(Cl)cc1)c1ccc(Cl)cc1`, the growth inhibition was -43% in assay [1] (setting [7]); 1% in assay [1] (setting [8]); 16.5% in assay [1] (at 50.0 µM); -11% in assay [2] (setting [7]); -8% in assay [2] (setting [8]); -2% in assay [2] (at 50.0 µM). Also, the growth inhibition is -7% in assay [3] (setting [7]); 20% in assay [3] (setting [8]); 18.8% in assay [3] (at 50.0 µM); -17% in assay [4] (setting [7]); 4% in assay [4] (setting [8]); 8.85% in assay [4] (at 50.0 µM). The growth inhibition was 2% in assay [5] (setting [7]); 0% in assay [5] (setting [8]); 0.2% in assay [5] (at 50.0 µM); -22% in assay [6] (setting [7]); 16% in assay [6] (setting [8]); 18.9% in assay [6] (at 50.0 µM).
As to `O=C1c2ccccc2C(=O)c2sc(Nc3ccc(Cl)c(Cl)c3)nc21`, the growth inhibition in assay [1] (setting [7]) is 89% (active); in assay [1] (setting [8]) it was 98% (active); in assay [1] (at 50.0 µM) it was 90% (active); in assay [2] (setting [7]), 86% (active); in assay [2] (setting [8]), 98% (active); in assay [2] (at 50.0 µM) it was 92.8% (active). Moreover, the growth inhibition was 99% (active) in assay [3] (setting [7]); 98% (active) in assay [3] (setting [8]); 93.2% (active) in assay [3] (at 50.0 µM); 68% in assay [4] (setting [7]); 98% (active) in assay [4] (setting [8]); 88% (active) in assay [4] (at 50.0 µM). Also, the growth inhibition is 99% (active) in assay [5] (setting [7]); 97% (active) in assay [5] (setting [8]); 91.2% (active) in assay [5] (at 50.0 µM); 91% (active) in assay [6] (setting [7]); 97% (active) in assay [6] (setting [8]); 91.3% (active) in assay [6] (at 50.0 µM).
Regarding `Cc1ccc(S(=O)(=O)OCC2OC(c3ccccc3)OC3C(CO)OC(c4ccccc4)OC23)cc1` (stereo not given), the growth inhibition in assay [1] (setting [7]) was -1%; in assay [1] (setting [8]), -6%; in assay [1] (at 50.0 µM) it was 16.7%; in assay [2] (setting [7]) it was 0%; in assay [2] (setting [8]) it was -5%; in assay [2] (at 50.0 µM), 50.5%. The growth inhibition in assay [3] (setting [7]) was -3%; in assay [3] (setting [8]), -6%; in assay [3] (at 50.0 µM), 11.3%; in assay [4] (setting [7]), 4%; in assay [4] (setting [8]) it was -10%; in assay [4] (at 50.0 µM), 16.2%. The growth inhibition in assay [5] (setting [7]) was 0%; in assay [5] (setting [8]), -5%; in assay [5] (at 50.0 µM), -0.65%; in assay [6] (setting [7]), 0%; in assay [6] (setting [8]), -6%; in assay [6] (at 50.0 µM) it was 60.5%.
Take `CCOC(=O)Cn1c(=O)c2nc(SC)sc2n(-c2ccc(C)cc2)c1=S`: the growth inhibition is -3% in assay [1] (setting [7]); -1% in assay [1] (setting [8]); -4.9% in assay [1] (at 50.0 µM); -1% in assay [2] (setting [7]); -10% in assay [2] (setting [8]); -6.25% in assay [2] (at 50.0 µM). For the same compound, the growth inhibition in assay [3] (setting [7]) was 0%; in assay [3] (setting [8]) it was 6%; in assay [3] (at 50.0 µM), 27.1%; in assay [4] (setting [7]) it was 14%; in assay [4] (setting [8]), 17%; in assay [4] (at 50.0 µM), 34%. Moreover, the growth inhibition is 1% in assay [5] (setting [7]); 9% in assay [5] (setting [8]); -10.4% in assay [5] (at 50.0 µM); 2% in assay [6] (setting [7]); 12% in assay [6] (setting [8]); -19% in assay [6] (at 50.0 µM).
As to `CCCCN(C)N=Nc1c(C(N)=O)n[nH]c1C(C)C`, the growth inhibition was 14% in assay [1] (setting [7]); 84% (active) in assay [1] (setting [8]); 79.7% (active) in assay [1] (at 50.0 µM); -8% in assay [2] (setting [7]); 21% in assay [2] (setting [8]); 24.4% in assay [2] (at 50.0 µM). The growth inhibition is -4% in assay [3] (setting [7]); 52% in assay [3] (setting [8]); 29.4% in assay [3] (at 50.0 µM); -3% in assay [4] (setting [7]); -5% in assay [4] (setting [8]); 1.15% in assay [4] (at 50.0 µM). Besides, the growth inhibition in assay [5] (setting [7]) is -4%; in assay [5] (setting [8]), -10%; in assay [5] (at 50.0 µM) it was -24.2%; in assay [6] (setting [7]), 29%; in assay [6] (setting [8]), 80% (active); in assay [6] (at 50.0 µM), 57.6%.
In the case of `COc1ccc(SC2=C(N(C)C)C(=O)c3ccccc3C2=O)cc1`, the growth inhibition in assay [1] (setting [7]) is 2%; in assay [1] (setting [8]), 85% (active); in assay [1] (at 50.0 µM), 88.2% (active); in assay [2] (setting [7]), -19%; in assay [2] (setting [8]) it was 79% (active); in assay [2] (at 50.0 µM), 19.8%. In addition, the growth inhibition in assay [3] (setting [7]) is 2%; in assay [3] (setting [8]), 92% (active); in assay [3] (at 50.0 µM), 63.2%; in assay [4] (setting [7]), 54%; in assay [4] (setting [8]) it was 79% (active); in assay [4] (at 50.0 µM) it was 22.8%. In addition, the growth inhibition in assay [5] (setting [7]) is -10%; in assay [5] (setting [8]), -46%; in assay [5] (at 50.0 µM) it was 60%; in assay [6] (setting [7]), 11%; in assay [6] (setting [8]), 88% (active); in assay [6] (at 50.0 µM) it was 84.5% (active).

The values are drawn from PubChem BioAssay (NCI).
